Screening data: PubChem, National Center for Advancing Translational Sciences (NCATS)
Shown are actives, neighbours in structure and some others; about 1.1% of the full set was active somewhere.
SNCA expr inhib = Primary qHTS assay for inhibitors of alpha-synuclein gene (SNCA) expression. HEK-293 SNCA-luciferase knock-in, luminescence, 24 h. Potency, µM (series often up to 57.2 µM), without a hit: at the top dose activity change, negative = inhibition, hits mostly inhibitors. actives 0.17% (n = 140,000);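 note: potency is the fitted concentration of half-maximal effect; plate controls were DMSO cells for no effect and cell-free wells for full effect; nearly all actives have a fitted effect of over 45% in size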
GPT2 inhibitor = Primary qHTS assay for inhibitors of Glutamate pyruvate transaminase 2 (GPT2); Alanine aminotransferase 2 (Homo sapiens), Q8TD30; Recombinant GPT2, coupled pyruvate oxidase/HRP Amplex Red fluorescence; Potency, µM (highest dose often 57.7 µM), for the others: at the highest dose activity change, negative = inhibition, usual class: inhibitors; actives 0.25% (n = 100,000); AID 1671188, 2021; note: potency is the fitted concentration of half-maximal effect; nearly all actives have a fitted effect of over 60% in size
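Fluorescence read-out: pyruvate from GPT2 turnover coupled to pyruvate oxidase, HRP and Amplex Red (0.2mM ThPP, 0.2U/mL PO and HRP, 50uM Amplex final). Substrates 250uM a-KG, 2mM L-alanine; enzyme 10ng/uL; 30 min RT.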
IP6K1 inhibitor = Primary qHTS assay for small molecule inhibitors of Inositol hexaphosphate kinase 1 (IP6K1) | IP6K1 kinase, ADP-Glo luminescence, 2 h; stronger effect = lower value | Inositol hexakisphosphate kinase 1 (Homo sapiens), Q92551 | activity change, % (series mostly up to about 58 µM) | AID 1645851, 2021 | actives 0.81% (n = 140,000); in the data active = activity change below about -25%
Target sequence (Q92551 whole entry, looked up): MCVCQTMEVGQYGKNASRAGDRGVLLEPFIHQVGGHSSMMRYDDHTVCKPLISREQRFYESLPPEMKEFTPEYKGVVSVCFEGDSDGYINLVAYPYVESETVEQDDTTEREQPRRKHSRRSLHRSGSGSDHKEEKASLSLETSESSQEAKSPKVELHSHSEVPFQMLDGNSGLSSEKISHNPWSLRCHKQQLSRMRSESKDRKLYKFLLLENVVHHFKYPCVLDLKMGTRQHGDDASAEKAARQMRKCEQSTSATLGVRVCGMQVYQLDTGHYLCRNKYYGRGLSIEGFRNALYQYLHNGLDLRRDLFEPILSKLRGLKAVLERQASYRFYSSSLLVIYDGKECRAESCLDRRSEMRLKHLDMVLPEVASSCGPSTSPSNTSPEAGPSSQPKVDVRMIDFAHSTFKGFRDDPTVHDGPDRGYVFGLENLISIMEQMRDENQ
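ADP-Glo luminescence measures ADP made by human IP6K1 during a 2 h RT reaction with ATP/IP6 (mix at 1.3 mM/130 uM); top library doses 57.5 and 19.1 uM final.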
HEK293 viab = GF-AFC viability counterscreen for inhibitors of alpha-synuclein gene (SNCA) expression; AID 1671193, 2021; actives 0.12% (n = 150,000); HEK-293-SNCA-luc viability, GF-AFC fluorescence, 24 h; Potency, µM (series often up to 57.1 µM), inactives show top-dose activity change, negative = cytotoxicity, usual class: cytotoxic;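 note: potency is the fitted concentration of half-maximal effect; 0% = DMSO-treated cells and -100% = medium-only wells without cells; nearly all actives have a fitted effect of over 30% in size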
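HEK-293-SNCA-luc cells (1500/well) plated 24 h, then exposed 24 h to a dilution series; GF-AFC added 30 min at 37C, fluorescence 405/540 nm; normalised to medium-only and DMSO wells, Hill fit.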
IP6K1 conf = Confirmatory qHTS assay for small molecule inhibitors of Inositol hexaphosphate kinase 1 (IP6K1). shares compounds with IP6K1 inhibitor. actives 13% (n = 1,200). Potency, µM (highest dose often 49 µM), for inactives: top-dose activity change, negative = inhibition, hits mostly inhibitors. recombinant IP6K1 kinase, ADP-Glo luminescence, 2 h; note: potency is the fitted concentration of half-maximal effect; nearly all actives have a fitted effect of over 65% in size
An asterisk follows results filed as active; ! = a repeat was not active; [ ] = remark or other dose. Unless noted, calls come from the whole dose curve; as a rule, active = well fitted curve in the direction sought with a large enough effect; inconclusive = small, poorly fitted or top-dose-only effect, or another doubt; inactive = no such curve, though single readings can be large; an effect the other way counts as inactive or inconclusive. Unless noted, % is set by controls: 0 for no effect and ±100 for the full control effect.

O=C(Cc1ccccc1)Nc1cccc(-c2nc3cccnc3s2)c1 was read as SNCA expr inhib 70%, IP6K1 inhibitor -19 and HEK293 viab 6%.
Screening Cc1ccc(CSc2ncc(Cl)c(C(=O)Oc3ccccc3F)n2)cc1 returned SNCA expr inhib -5%, IP6K1 inhibitor -24 and HEK293 viab 9%.
`Cc1ccc(OCCCCn2cnc3ccccc32)cc1` gave SNCA expr inhib 14%, IP6K1 inhibitor -33*, HEK293 viab 8% and IP6K1 conf inconclusive.
Screening Cc1ccc(OCc2ccc(-c3nc(C#N)c(N4CCN(c5cccc(Cl)c5)CC4)o3)o2)cc1 returned SNCA expr inhib -17%, IP6K1 inhibitor -34*, HEK293 viab 14% and IP6K1 conf -3%.
For COc1ccc(CCNC(=O)CS(=O)Cc2nc(-c3ccc(C)cc3)oc2C)cc1OC (stereo unspecified) the results were SNCA expr inhib -2%, IP6K1 inhibitor -3 and HEK293 viab -10%.
`COc1cccc(N2C(=O)NC(=NC3CCCCC3)C23CCCN(Cc2ccsc2)C3)c1` (stereo unspecified) gave SNCA expr inhib inconclusive, GPT2 inhibitor 1%, IP6K1 inhibitor -11 and HEK293 viab inconclusive.
Screening Cc1ccc(-c2cc(C(=O)NCc3cccnc3)c3c(c2)ncn3C)cn1 returned SNCA expr inhib 6%[87.6 µM], GPT2 inhibitor inactive, IP6K1 inhibitor 10 and HEK293 viab 9%[87.6 µM].
For CC(C)N1CCN(C(=O)c2ccc(N3CC4CC(C3)[C@H]3CCCC(=O)N3C4)nc2)CC1 (stereo partly specified) the results were SNCA expr inhib 3%, GPT2 inhibitor 0%, IP6K1 inhibitor 1 and HEK293 viab 6%.
`COc1cc(NC(=O)Cn2c(=O)nc(-c3ccccc3F)c3cc(Cl)ccc32)cc(OC)c1` gave SNCA expr inhib inconclusive, IP6K1 inhibitor -28*, HEK293 viab inconclusive and IP6K1 conf inconclusive.
`O=C(O)c1cccc(NC(=O)c2cccc(S(=O)(=O)Nc3cccc(C(=O)O)c3)c2)c1` gave SNCA expr inhib 23%, IP6K1 inhibitor -28*, HEK293 viab 3% and IP6K1 conf inconclusive.
Screening Cc1ccc(Nc2ccnc(N3CCC(NC(=O)c4ccc(C(F)(F)F)cc4)CC3)n2)cc1 returned SNCA expr inhib 25µM*, GPT2 inhibitor inactive, IP6K1 inhibitor -7 and HEK293 viab inconclusive.
`CN1CCc2c(sc3c2C(=O)NC(c2ccc(OC(=O)c4ccc(C(C)(C)C)cc4)cc2)N3)C1` (stereo unspecified) gave SNCA expr inhib 1µM*, IP6K1 inhibitor -10 and HEK293 viab inconclusive.
Cc1cccc(C(=O)N2CCC(c3nc(C4CCOCC4)no3)C2)c1 (stereo unspecified) was read as SNCA expr inhib 10%, GPT2 inhibitor inactive, IP6K1 inhibitor 9 and HEK293 viab -6%.
Screening CC(=O)Nc1ccc(NC(=O)c2cc3c(n2C)CCN(Cc2ccccc2)C3)cc1 returned SNCA expr inhib 33%, GPT2 inhibitor -25%, IP6K1 inhibitor -9 and HEK293 viab 9%.
Screening O=C(c1cccc(F)c1)N1CCCC(Cc2noc(-c3ccccc3)n2)C1 (stereo unspecified) returned SNCA expr inhib inconclusive, GPT2 inhibitor -36%, IP6K1 inhibitor 6 and HEK293 viab 3.5µM*.
For Cc1[nH]c(/C=C2\C(=O)Nc3ccccc32)c(C)c1CCC(=O)O the results were IP6K1 conf 9%.
Cc1ccc(CN(C)C(=O)CC(c2ccccc2)c2ccc3c(c2)OCO3)o1 (stereo unspecified) was read as SNCA expr inhib 20%, GPT2 inhibitor inactive, IP6K1 inhibitor 10 and HEK293 viab -14%.
`COc1cccc(Cn2cc(S(=O)(=O)c3ccc(C)cc3)c(=O)c3cc4c(cc32)OCO4)c1` gave SNCA expr inhib 69%, IP6K1 inhibitor -30*, HEK293 viab -8% and IP6K1 conf 11%.
Cc1cnn(C2(C(=O)O)CCN(C(=O)c3cnn4cccnc34)CC2)c1 was read as SNCA expr inhib 10%, GPT2 inhibitor -4%, IP6K1 inhibitor -2 and HEK293 viab -2%.
Screening O=C1NCC2(CCN(Cc3cccnc3)CC2)Oc2ccccc21 returned SNCA expr inhib -26%, GPT2 inhibitor -11%, IP6K1 inhibitor 2 and HEK293 viab -1%.
For CC(C)NC(=O)CN1C(=O)NC2(CCC(C(C)(C)C)CC2)C1=O (stereo unspecified) the results were SNCA expr inhib -21%, GPT2 inhibitor inactive, IP6K1 inhibitor -2 and HEK293 viab 0%.
O=C(c1ccc(-c2ncc3cnc(-c4cccc(F)c4)cn23)cc1)N1CCc2cccnc21 was read as SNCA expr inhib 28µM*, GPT2 inhibitor 1%[88.5 µM], IP6K1 inhibitor -17 and HEK293 viab 25µM*.
CC1=C(CO)CC(C(C)C2CCC3C4CC=C5CC(OC6OC(COC7OC(CO)C(O)C(O)C7O)C(O)C(O)C6O)CC(O)C5(C)C4CCC23C)OC1=O (stereo unspecified) was read as GPT2 inhibitor inactive, IP6K1 inhibitor -4 and HEK293 viab -23%[23.9 µM].
`NC(=O)N1CCC(CC(=O)N2CCC(C3c4ncc(Br)cc4CCc4cc(Cl)cc(Br)c43)CC2)CC1` (stereo unspecified) gave GPT2 inhibitor inactive, IP6K1 inhibitor -40*, HEK293 viab inconclusive and IP6K1 conf inconclusive.
Screening CCCCCCCCn1cc(CN(CC)CC)c2cc(-c3cnc(N)nc3)ccc21 returned GPT2 inhibitor inconclusive, IP6K1 inhibitor -35*, HEK293 viab inconclusive and IP6K1 conf inconclusive.
Cc1nn2c(c1-c1ccnn1C(C)C)N(Cc1ccc(O)cc1)CCC2 was read as SNCA expr inhib 6%[87.6 µM], GPT2 inhibitor inactive, IP6K1 inhibitor 21 and HEK293 viab 6%[87.6 µM].
Screening COc1cc2ncnc(Nc3cccc(O)c3)c2cc1OC returned GPT2 inhibitor -1%, IP6K1 inhibitor -9 and HEK293 viab -30%.
Screening N#Cc1ccccc1CN1CCCCCNC(=O)[C@@H]2CCC[C@@H]21 returned SNCA expr inhib 22%, GPT2 inhibitor -13%, IP6K1 inhibitor 1 and HEK293 viab 5%.
For CC(C)NCC(O)c1ccc(O)c(O)c1 (stereo unspecified) the results were SNCA expr inhib -24%, GPT2 inhibitor 17µM*!, IP6K1 inhibitor 8 and HEK293 viab inconclusive.
For COc1ccc(C(=O)Nc2ncc(-c3ccc(C(=O)O)cc3)s2)cc1 the results were GPT2 inhibitor 4%, IP6K1 inhibitor -17 and HEK293 viab -36%.
Cc1cc(C(C)Nc2ccccc2C(=O)O)c2nc(N3CCOCC3)cc(=O)n2c1 (stereo unspecified) was read as GPT2 inhibitor inactive, IP6K1 inhibitor 1, HEK293 viab -18% and IP6K1 conf -11%.
